Most compounds without a hit are left out; they make up all but 0.26% or so of the library.
Bcl-W Bim block: disrupts Bim peptide binding to human Bcl-W. Q92843. bead-based flow cytometry. inhibition, % at 10 µM. actives 0.02% (n = 190,000). AID 952;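 also: 0% = bound tracer without compound and 100% = peptide blocker; higher means less fluorescent Bim peptide bound to Bcl-W beads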
Target sequence (Q92843 whole entry, looked up): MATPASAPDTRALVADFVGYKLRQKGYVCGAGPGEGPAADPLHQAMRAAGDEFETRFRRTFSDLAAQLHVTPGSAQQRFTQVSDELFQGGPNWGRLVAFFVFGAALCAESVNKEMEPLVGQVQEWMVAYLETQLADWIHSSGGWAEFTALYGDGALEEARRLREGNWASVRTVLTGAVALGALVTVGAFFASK
PKD1 kinase inh: inhibitors of human PKD1 kinase | Q15139 | PKD1 kinase fluorescence polarization assay | inhibition, % (no concentration beside the values) | actives 0.056% (n = 200,000); in the data active = inhibition above about 50%
Bcl-B Bim block: human Bim-Bcl-B interaction inhibition | Q9HD36 | bead-based flow cytometry, Bim peptide-Bcl-B binding | inhibition, % at 10 µM | actives 0.073% (n = 190,000) | AID 951;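 also: 0% = tracer peptide without compound and 100% = reference inhibitor peptide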
Bim-Bcl-2: disrupts Bim peptide binding to human Bcl-2; P10415; Bead-based flow cytometry, Bim peptide-Bcl-2 binding; inhibition, % at 10 µM; actives 0.06% (n = 190,000); in the data active = inhibition above about 40%;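 also: 0% = no compound wells with probe peptide and 100% = reference peptide inhibitor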
Target sequence (P10415 whole entry, looked up): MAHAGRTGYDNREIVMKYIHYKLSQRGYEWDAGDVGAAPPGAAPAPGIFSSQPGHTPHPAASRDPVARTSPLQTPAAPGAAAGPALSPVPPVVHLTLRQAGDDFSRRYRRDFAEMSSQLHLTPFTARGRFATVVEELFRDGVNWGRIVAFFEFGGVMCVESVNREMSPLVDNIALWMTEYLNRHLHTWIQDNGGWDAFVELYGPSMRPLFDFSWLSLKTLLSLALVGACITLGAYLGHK
Bim-Bcl-XL: inhibitors of Bim-Bcl-XL interaction, human | Q07817 | Bim peptide-Bcl-XL binding, bead flow cytometry, fluorescence | inhibition, % at 10 µM | actives 0.04% (n = 190,000) | AID 1007
Target sequence (Q07817 whole entry, looked up): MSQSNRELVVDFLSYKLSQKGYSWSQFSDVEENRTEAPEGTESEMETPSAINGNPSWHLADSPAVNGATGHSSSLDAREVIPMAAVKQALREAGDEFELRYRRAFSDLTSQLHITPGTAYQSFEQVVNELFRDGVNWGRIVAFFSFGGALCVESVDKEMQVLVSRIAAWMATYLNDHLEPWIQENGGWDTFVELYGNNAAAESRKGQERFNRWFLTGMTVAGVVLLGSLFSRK
Bim-Bfl-1: inhibitors of Bim-Bfl-1 interaction, human; Bead-based flow cytometry, Bim-Bfl-1 binding inhibition; inhibition, % at 10 µM; actives 0.12% (n = 190,000);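 also: 0% = wells without compound plus tracer and 100% = blocker peptide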
FP interf 140K: interferes with fluorescence polarization in PKD inhibitor counter-screen; 85 tested, under 10 active; inhibition, % at 10 µM; PKD1 FP assay interference counter-screen; shares compounds with PKD1 kinase inh; AID 1315; call rule not given here
Bim-BclXL dose: confirmation of regulators of human Bim-Bcl-XL interaction; AID 2084; bead-based flow cytometry, Bim-Bcl-XL binding; inhibition of binding at 100 µM; shares compounds with Bim-Bfl-1; 40 tested, under 10 active; call rule not given here
* marks the source's active call; other numbers are inactive results. Rule as the data show it, unless noted: active = inhibition above about 40%.

What do the screens show for `CCN1C(=O)c2cccc3c(NC(=O)c4ccc(OC)c(OC)c4)ccc1c23`?
Bcl-W Bim block: 1; PKD1 kinase inh: -22; Bcl-B Bim block: -4; Bim-Bcl-2: -8; Bim-Bcl-XL: -2; Bim-Bfl-1: -11

What do the screens show for `CCN(CC)c1ccc(NC(=O)COc2ccccc2C#N)cc1S(=O)(=O)Nc1ccc(OC)cc1`?
Bcl-W Bim block: 0; PKD1 kinase inh: 58*; Bcl-B Bim block: -14; Bim-Bcl-2: -2; Bim-Bcl-XL: -2; Bim-Bfl-1: 5; FP interf 140K: -11

What do the screens show for `CCOc1ccc2c(c1)C(C)=CC(C)(C)N2C(=O)Nc1ccccc1F`?
Bcl-W Bim block: 0; PKD1 kinase inh: 5; Bcl-B Bim block: -9; Bim-Bcl-2: -1; Bim-Bcl-XL: -2; Bim-Bfl-1: 6

What do the screens show for `O=C(c1ccc2c(c1)OCCO2)N1CCN(Cc2ccccc2)CC1`?
Bcl-W Bim block: 0; PKD1 kinase inh: -4; Bcl-B Bim block: -2; Bim-Bcl-2: -3; Bim-Bcl-XL: -4; Bim-Bfl-1: -4

How did CCCCN(CCCC)C(=O)c1nsnc1-c1ccccc1O do in these assays?
Bcl-W Bim block: -1; PKD1 kinase inh: 4; Bcl-B Bim block: -3; Bim-Bcl-2: 0; Bim-Bcl-XL: -2; Bim-Bfl-1: -1

How did CC(=O)OCCNc1cc(N2CCN(C)CC2)c2noc3c2c1C(=O)c1ccccc1-3 do in these assays?
Bcl-W Bim block: 4; PKD1 kinase inh: 4; Bcl-B Bim block: -16; Bim-Bcl-2: 0; Bim-Bcl-XL: -6; Bim-Bfl-1: 3

Results for O=C(NC1CCCC1)c1ccc2nc(-c3ccco3)c(-c3ccco3)nc2c1 ?
Bcl-W Bim block: 6; PKD1 kinase inh: -4; Bcl-B Bim block: 2; Bim-Bcl-2: 4; Bim-Bcl-XL: 2; Bim-Bfl-1: 3

Results for CC(=O)Oc1cc(OC(C)=O)c2c(C)cc(=O)oc2c1 ?
Bcl-W Bim block: 0; PKD1 kinase inh: 54*; Bcl-B Bim block: 0; Bim-Bcl-2: 0; Bim-Bcl-XL: 0; Bim-Bfl-1: 0; FP interf 140K: -21

Results for CCOC(=O)N1CCC(N2CCN(S(=O)(=O)CC)CC2)CC1 ?
Bcl-W Bim block: -4; PKD1 kinase inh: 93*; Bcl-B Bim block: -1; Bim-Bcl-2: -2; Bim-Bcl-XL: -5; Bim-Bfl-1: -2; FP interf 140K: -11

How did COc1ccc2c(c1O)-c1ccccc1CCN(C)C2 do in these assays?
Bcl-W Bim block: 1; PKD1 kinase inh: 1; Bcl-B Bim block: 3; Bim-Bcl-2: -5; Bim-Bcl-XL: 0; Bim-Bfl-1: 8

Results for O=C(NCC1(c2ccccc2)CCCC1)c1cccc(Br)c1 ?
Bcl-W Bim block: -2; PKD1 kinase inh: 5; Bcl-B Bim block: -3; Bim-Bcl-2: -3; Bim-Bcl-XL: -3; Bim-Bfl-1: -1

Results for Cc1cc2nc3c(=O)n(C4CCCCC4)c(=O)[nH]c3nc2cc1N ?
Bcl-W Bim block: 18; PKD1 kinase inh: 57*; Bcl-B Bim block: 4; Bim-Bcl-2: 10; Bim-Bcl-XL: 19; Bim-Bfl-1: 20; FP interf 140K: 22

How did Cc1ccc(-c2cc(-c3ccc(F)cc3)c(C#N)c(N)n2)o1 do in these assays?
Bcl-W Bim block: 2; PKD1 kinase inh: -13; Bcl-B Bim block: -5; Bim-Bcl-2: 3; Bim-Bcl-XL: -1; Bim-Bfl-1: 32; Bim-BclXL dose: 3.6

How did O=C(OCC(=O)c1ccc[nH]1)c1ccc(S(=O)(=O)N2CCCCCC2)cc1 do in these assays?
Bcl-W Bim block: 4; PKD1 kinase inh: -15; Bcl-B Bim block: -8; Bim-Bcl-2: -7; Bim-Bcl-XL: -9; Bim-Bfl-1: -14

Results for Cc1cc(-c2cc(-c3ccc(Cl)cc3)nc(N)c2C#N)co1 ?
Bcl-W Bim block: 4; PKD1 kinase inh: -5; Bcl-B Bim block: -1; Bim-Bcl-2: 0; Bim-Bcl-XL: 0; Bim-Bfl-1: 40*; Bim-BclXL dose: 6.2

What do the screens show for `CN(CCO)c1cc(Sc2nc3ccccc3s2)c2nonc2c1[N+](=O)[O-]`?
Bcl-W Bim block: 9; PKD1 kinase inh: 0; Bcl-B Bim block: 5; Bim-Bcl-2: 6; Bim-Bcl-XL: 1; Bim-Bfl-1: 50*; Bim-BclXL dose: -0.9

Results for O=c1c2c(n3nnnc3n1Cc1ccccc1)-c1ccccc1CC21CCCC1 ?
Bcl-W Bim block: 2; PKD1 kinase inh: 0; Bcl-B Bim block: 69*; Bim-Bcl-2: -6; Bim-Bcl-XL: -3; Bim-Bfl-1: -9; Bim-BclXL dose: 3.2

What do the screens show for `Cc1ccc(C=NNC(=O)CSc2nnc(-c3ccc(Cl)cc3)n2-c2ccccc2)o1`?
Bim-BclXL dose: 6.6

Results for CCN1C(=O)/C(=C\C=C2/C=CC=CN2CC)SC1=S ?
Bcl-W Bim block: 3; PKD1 kinase inh: -8; Bcl-B Bim block: -6; Bim-Bcl-2: 7; Bim-Bcl-XL: 0; Bim-Bfl-1: 21; Bim-BclXL dose: -1.7

How did CN(C)c1ccc(/C=C2\SC(=S)N(Nc3ncc(C(F)(F)F)cc3Cl)C2=O)cc1 do in these assays?
Bcl-W Bim block: -15; PKD1 kinase inh: 69*; Bcl-B Bim block: -34; Bim-Bcl-2: -16; Bim-Bcl-XL: -12; Bim-Bfl-1: -2; FP interf 140K: -9

What do the screens show for `O=C(NCC(c1cccs1)N1CCOCC1)c1cc([N+](=O)[O-])cc([N+](=O)[O-])c1` (configuration not stated)?
Bcl-W Bim block: -2; PKD1 kinase inh: -9; Bcl-B Bim block: 4; Bim-Bcl-2: 3; Bim-Bcl-XL: -3; Bim-Bfl-1: 4

What do the screens show for `Nc1cc(S(=O)(=O)N2CCCCC2)ccc1Oc1ccccc1`?
Bcl-W Bim block: -2; PKD1 kinase inh: 1; Bcl-B Bim block: -4; Bim-Bcl-2: 0; Bim-Bcl-XL: -3; Bim-Bfl-1: -5

Results for Cc1cc(Nc2cccc(F)c2)nc(NCc2ccccc2)n1 ?
Bcl-W Bim block: -3; PKD1 kinase inh: 56*; Bcl-B Bim block: -8; Bim-Bcl-2: -8; Bim-Bcl-XL: -8; Bim-Bfl-1: -8; FP interf 140K: -11

Results for CCC(=O)Nc1ccccc1C(=O)OCC(=O)c1cccc2ccccc12 ?
Bcl-W Bim block: 0; PKD1 kinase inh: 2; Bcl-B Bim block: -1; Bim-Bcl-2: 1; Bim-Bcl-XL: 1; Bim-Bfl-1: 0

How did C=CS(=O)(=O)c1sc(Cl)c(N2CCOCC2)c1[N+](=O)[O-] do in these assays?
Bcl-W Bim block: 9; PKD1 kinase inh: -3; Bcl-B Bim block: 10; Bim-Bcl-2: 11; Bim-Bcl-XL: 6; Bim-Bfl-1: 48*; Bim-BclXL dose: 6.7

How did CCn1c(C)c(C(C)=O)c(N2CCCCC2)nc1=S do in these assays?
Bcl-W Bim block: -1; PKD1 kinase inh: -5; Bcl-B Bim block: 2; Bim-Bcl-2: -9; Bim-Bcl-XL: -4; Bim-Bfl-1: -4

How did Cc1cc([N+](=O)[O-])c(C)cc1-c1ccc(/C=N/NC(=O)c2cccnc2)o1 do in these assays?
Bcl-W Bim block: -4; PKD1 kinase inh: -5; Bcl-B Bim block: 7; Bim-Bcl-2: 3; Bim-Bcl-XL: 1; Bim-Bfl-1: 11

Compound activity (PubChem)
